Results taken from PubChem BioAssay AID493113 (Johns Hopkins Ion Channel Center, 2011).
Results with a measured potency or affinity are listed apart. The source made the active and inactive calls.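 The calls were made as follows: active = compound that boosts KCNQ2 potassium channel current at some tested dose and yields a dose response curve; inactive = no boost at any tested dose or no curve.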

Biological target: Potassium voltage-gated channel subfamily KQT member 2 (Rattus norvegicus) (UniProt O88943)
Sequence (O88943 whole entry, looked up): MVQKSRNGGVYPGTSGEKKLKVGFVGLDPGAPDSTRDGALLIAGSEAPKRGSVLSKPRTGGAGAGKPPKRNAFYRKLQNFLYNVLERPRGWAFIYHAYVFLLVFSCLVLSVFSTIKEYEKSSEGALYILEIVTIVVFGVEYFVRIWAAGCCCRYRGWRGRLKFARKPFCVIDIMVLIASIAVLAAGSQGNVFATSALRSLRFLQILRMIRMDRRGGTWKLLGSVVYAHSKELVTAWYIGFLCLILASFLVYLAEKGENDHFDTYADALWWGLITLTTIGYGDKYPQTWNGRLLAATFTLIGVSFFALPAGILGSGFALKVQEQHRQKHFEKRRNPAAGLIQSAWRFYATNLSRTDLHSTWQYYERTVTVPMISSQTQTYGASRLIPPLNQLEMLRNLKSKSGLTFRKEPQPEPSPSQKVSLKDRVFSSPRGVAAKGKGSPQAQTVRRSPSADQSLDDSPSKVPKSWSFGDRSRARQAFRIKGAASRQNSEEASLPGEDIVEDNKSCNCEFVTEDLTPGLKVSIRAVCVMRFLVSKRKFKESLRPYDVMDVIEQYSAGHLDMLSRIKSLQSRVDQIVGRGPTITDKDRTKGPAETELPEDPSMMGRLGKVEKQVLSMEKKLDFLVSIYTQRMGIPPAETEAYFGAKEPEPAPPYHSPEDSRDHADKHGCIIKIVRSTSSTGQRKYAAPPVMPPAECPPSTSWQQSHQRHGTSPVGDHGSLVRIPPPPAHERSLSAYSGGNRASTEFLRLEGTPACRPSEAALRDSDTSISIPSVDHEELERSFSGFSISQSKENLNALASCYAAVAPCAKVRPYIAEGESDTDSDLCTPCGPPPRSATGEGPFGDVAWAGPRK
Test: KCNQ2 channel activators, analog series, SAR follow-up, automated patch clamp, KCNQ2-CHO cells (AID 493113)
Conditions: automated patch clamp current potentiation; series mostly up to 30 µM

Row | SMILES | outcome
1 | Cc1cc(C)c(NC(=O)c2cccc(C(F)(F)F)c2)c(C)c1 | inactive
2 | O=C(Nc1ccc(C(F)(F)F)cc1)C1CC2CCC1C2 (configuration not stated) | inactive
3 | O=C(Nc1ccccn1)C1CC2CCC1C2 (configuration not stated) | inactive
4 | CCC(=O)Nc1c(C)cc(C)cc1C | inactive
5 | O=C(Nc1ccc(F)cc1)C1CC2CCC1C2 (configuration not stated) | inactive
6 | Cc1cc(C)c(NC(=O)C(C)(C)C)c(C)c1 | inactive
7 | Cc1cc(C)cc(NC(=O)C2CC3CCC2C3)c1 (configuration not stated) | inactive
8 | Cc1cc(C)c(NC(=O)c2ccc3ccccc3c2)c(C)c1 | inactive
9 | CC(=O)Nc1c(C)cc(C)cc1C | inactive
10 | Cc1cc(C)c(NC(=O)c2cc(C(F)(F)F)cc(C(F)(F)F)c2)c(C)c1 | inactive
11 | Cc1cc(C)c(NC(=O)C23CCC(C)(C(=O)O2)C3(C)C)c(C)c1 (configuration not stated) | inactive
12 | O=C(Nc1ccccc1)C1CC2CCC1C2 (configuration not stated) | inactive
13 | Cc1cc(C)c(NC(=O)c2ccc(Cl)c(Cl)c2)c(C)c1 | inactive
14 | Cc1cc(C)c(NC(=O)C23CC4CC(CC(C4)C2)C3)c(C)c1 | inactive
15 | Cc1cc(C)c(NC(=O)c2ccccc2)c(C)c1 | inactive
16 | Cc1ccc(C(=O)Nc2c(C)cc(C)cc2C)cc1 | inactive
17 | Cc1cc(C)c(NC(=O)c2ccc(C(F)(F)F)cc2)c(C)c1 | inactive
